Measurements reported in PubChem BioAssay (NCI).
The panel holds about 83,000 compounds, 20% with a hit somewhere; the sample as a whole holds those more often.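 Treatment: one concentration, 48 hours, 96-well format. Scoring: percent growth, with anything below 10 considered active.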 A number with no mark means an inactive call. The source made the active and inactive calls.

What was measured:
Assay in all cases: NCI-60 one-dose screen, 48 h (100 = growth as untreated, 0 = no growth, -100 = all killed)
Settings in all cases: 10 µM
[1] = system: SR leukemia
[2] = system: RPMI-8226 leukemia
[3] = system: OVCAR-8 ovarian
[4] = system: OVCAR-5 ovarian
[5] = system: OVCAR-4 ovarian
[6] = system: SK-OV-3 ovarian
[7] = system: IGROV1 ovarian
[8] = system: OVCAR-3 ovarian
[9] = system: HS 578T breast
[10] = system: NCI/ADR-RES ovarian

Compound | growth [1] | growth [2] | growth [3] | growth [4] | growth [5] | growth [6] | growth [7] | growth [8] | growth [9] | growth [10]
COC1=C[C@]23CCC(=O)N2CCc2cc4c(cc2[C@@H]3[C@@H]1OC(=O)CCCC(C)C)OCO4 | 18.2% | 22.4% | 73.9% | 78.4% | 54% | 53.7% | 43.3% | 45% | 71.8% | 74.9%
CCOP(=O)(OCC)O[C@H]1CCC(=O)[C@@H]2[C@H]1[C@H]1C[C@@H]3[C@@]4(C)CCCC(C)(C(=O)OC)[C@@H]4CC[C@@]23C=C1C(C)C (stereo not given in full) | 37.5% | 21.9% | 55.5% | 92.7% | 49.5% | 54% | 72.1% | 67.7% | 59.5% | 44.3%
COc1ccc(-c2cc(-c3cc(C(=O)c4ccc(Br)cc4)n4ccc(C)cc34)nc(N)c2C#N)cc1 | 79.1% | 86.8% | 66.3% | 91.8% | 86.1% | 105% | 90% | 108% | 90.8% | 82.6%
O=C(NO)c1ccc(Cn2ccc3c(NCc4ccccc4)ncnc32)cc1 | 12.7% | 17.2% | -37.8% (active) | -8.63% (active) | 36% | -30.5% (active) | -40.1% (active) | 8.99% (active) | -0.0703% (active) | -32.1% (active)
Cc1noc2c(Cc3ccccc3)nn(CC(=O)N/N=C/c3ccc(Br)cc3)c(=O)c12 | 90.6% | 78.6% | 9.24% (active) | 62.5% | -61.9% (active) | 43.8% | 53.4% | -33.6% (active) | 30.7% | 58%
C#CCNC(=O)CCC(=O)OC[C@]12CC[C@@H](C(=C)C)[C@@H]1C1CC[C@@H]3[C@@]4(C)CCCNC(C)(C)[C@@H]4CC[C@@]3(C)[C@]1(C)CC2 (stereo not given in full) | -7.1% (active) | -6.58% (active) | -59.9% (active) | 47.3% | 30.3% | 26.9% | -3.31% (active) | -71% (active) | 14.4% | -75.1% (active)
CN1CCc2c(sc3ncnc(N/N=C/c4cn(-c5ccccc5)nc4-c4ccc(Cl)cc4)c23)C1 | 8.8% (active) | 23.7% | -26.1% (active) | 27% | -9.33% (active) | 64% | 1.89% (active) | -17.2% (active) | 46.6% | -35.3% (active)
CC(=O)NS(=O)(=O)c1ccc(NC(=O)CSC2=NC(c3ccccc3)C(C(C)=O)=C(C)N2)cc1 (stereo not given) | 101% | 96% | 115% | 104% | 113% | 100% | 108% | 133% | 107% | 99.6%
CC(=O)c1cc(C(=O)N2c3ccccc3Sc3ccccc32)n2ccc(C)cc12 | 6.72% (active) | 19.8% | 45.9% | 66.8% | 51.7% | 99.8% | 37.1% | 58% | 53.7% | 18.4%
O=C(CNc1nc(-c2ccccc2)cs1)Nc1ccc([N+](=O)[O-])cc1 | 10.8% | 11.7% | 17.7% | -39.6% (active) | 18% | 53.9% | 16.6% | 13.1% | 21.8% | -20.4% (active)
Cc1ccn2c(C(=O)c3ccc(Br)cc3)cc(-c3cc(-c4ccc(N(C)C)cc4)c(C#N)c(N)n3)c2c1 | 64.3% | 83.7% | 38.2% | 66% | 63.3% | 93.8% | 76.6% | 50.2% | 70.2% | 72%
CCCn1c(=O)c2[nH]c(-c3ccc(OCc4nc5ccc(C#N)cc5[nH]4)cc3)nc2n(CCC)c1=O | 59.5% | 68.9% | 66.3% | 113% | 78.9% | 85.5% | 62.2% | 68% | 40% | 97.1%
Cc1cc(C)nc(NS(=O)(=O)c2ccc(N/C(N)=N/c3nccc(-c4ccccc4)n3)cc2)n1 | 53.8% | 60.8% | 77.7% | 76.1% | 67.3% | 52.9% | 38.9% | 86.8% | 48.1% | 84.5%
N#Cc1c(NC(=O)c2cccc(C(F)(F)F)c2)sc2c1CCC(O)=C2 | 14.6% | 25% | 41.6% | 119% | 29.5% | 40.3% | 34.4% | 36.8% | 44.1% | 18.6%
Cc1ccc(-c2nc(Nc3ccc(C)c(S(N)(=O)=O)c3)c3ccccc3n2)cc1 | 3.79% (active) | 87% | 45.9% | 94% | 70.1% | 125% | 87.5% | 57% | 102% | 60.3%
O/N=C(\CSc1nnc(-c2c[nH]c3ccccc23)n1-c1ccccc1)c1ccc(Br)cc1 | 1.29% (active) | -13.1% (active) | -41.7% (active) | -82.5% (active) | -83.4% (active) | -50.2% (active) | -65.4% (active) | 0.699% (active) | -39.4% (active) | -73.9% (active)
CN1C(=O)N(C)C2SC(N/N=C/c3ccccc3F)=NC21 (stereo not given) | 16.4% | 90.9% | 88.4% | 86.7% | 92.7% | 88% | 56.6% | 6.19% (active) | 85.6% | 30.6%
CN1C(=O)N(C)C2SC(N/N=C/c3cccs3)=NC21 (stereo not given) | 13.4% | 51.9% | 34.4% | 42.5% | 57.9% | 40.7% | 36.7% | -54% (active) | 25.3% | -15.2% (active)
O=c1[nH]c2ccccc2cc1CSc1ccc(Nc2nccc(-c3ccc(Cl)cc3)n2)cc1 | 59.2% | 21.2% | -52.9% (active) | -19.5% (active) | -76.8% (active) | -15.1% (active) | 11% | -73.9% (active) | -22.1% (active) | -39% (active)
CN1C(=O)N(C)C2SC(N/N=C/C=C/c3ccccc3)=NC21 (stereo not given) | 13.2% | 77.1% | 93.1% | 92.8% | 72.4% | 98.4% | 68.5% | 28.8% | 89.7% | 73.9%
O=C(CSc1nnc(-c2ccc3nc(-c4ccccc4)[nH]c3c2)o1)Nc1ccc(Cl)cc1 | 29.1% | 29.6% | 21.2% | 65.1% | 61.9% | 55.9% | 52.6% | 62.9% | 16.7% | 38.5%
CN1C/C(=C\c2ccc(O)cc2O)c2[o+]c3cc(O)ccc3cc2C1 | 2.85% (active) | 33% | 62.7% | 72.1% | 68.2% | 105% | 34.8% | -8.86% (active) | 50.1% | 107%
O=c1cc(-c2ccccc2)oc2cc(OCCCNCc3ccccc3)cc(O)c12 | -24.8% (active) | -26.8% (active) | -90.5% (active) | 75.5% | -16.2% (active) | 30.1% | 9.54% (active) | 16.2% | -4.99% (active) | -77.9% (active)
CC1=C(c2cc(-c3ccc(Cl)cc3)c(C#N)c(N)n2)C(c2ccccc2)NC(=S)N1 (stereo not given) | 2.54% (active) | 9.51% (active) | 5.74% (active) | 93.5% | 81.3% | 126% | 65.7% | 17.1% | 75.3% | 37.9%
O=C(/C=C/Nc1ccccc1)c1ccc2c(c1)Nc1ccccc1S2 | 87.8% | 90.9% | 33.5% | 87.7% | 49.2% | 86.3% | 87.3% | 91.1% | 63% | 61.2%
O=C(CNc1nc(-c2ccccc2)cs1)Nc1ccc(Cl)cc1 | -18.7% (active) | 2.96% (active) | -28.8% (active) | -95.4% (active) | -33.8% (active) | -82.9% (active) | -78.6% (active) | -36.6% (active) | -3.04% (active) | -30.3% (active)
Cc1ccc(-c2ccc(SCC(=O)Nc3ccc(S(N)(=O)=O)cc3Br)nn2)cc1 | 75.3% | 67.8% | -29.8% (active) | 42% | 19.5% | 101% | 45.1% | -63.8% (active) | 31.9% | 65%
